Several values for one entry are separate records, joined by “and”; a condition that tells them apart may be missing. Equal entries are not always repeated. About 79,000 compounds went through this panel and 15% of them were active in at least one assay; those are over-represented in the sample as a whole. Some compounds were tested as several samples or in several runs, with calls that do not always agree. Activity calls are given as the source filed them. No stated cut-off is given here; in the data, active means growth inhibition above about 70%; inactive means the rest.
Assay: NCI Yeast Anticancer Drug Screen. Data for the mec2-1 strain (AID 157)
Conditions: S. cerevisiae mec2-1 strain, stronger effect = higher value
Description: Growth inhibition of yeast strains with defined genetic alterations is measured as a screen for potential anti-cancer activity. Selected strains with alterations in DNA damage repair or cell cycle control were exposed to compounds and growth inhibition was measured relative to vehicle treated controls. The strain used in this assay is mec2-1

[1] = at 5.0 µM (retest, dose inferred, filed as 0.5)
[2] = at 50.0 µM (retest, dose inferred, filed as 5.0)

Row | Compound | growth inhibition (at 1.2 µM) | growth inhibition (at 3.7 µM) | growth inhibition [1] | growth inhibition (at 11.0 µM) | growth inhibition (at 33.0 µM) | growth inhibition [2] | growth inhibition (at 50.0 µM) | growth inhibition (at 100.0 µM)
1 | OC1(c2ccccc2)CC2CCC(C1)N2CCCC(O)(c1ccccc1)c1ccccc1 (centres undefined) | 0% (inactive) | 1% (inactive) | -10% (inactive) | 4% (inactive) | 18% (inactive) | 10% (inactive) | -2.2% (inactive) | 37% (inactive)
2 | CC1(Cl)CC(C)(/C=C/Cl)C(Cl)CC1Cl (centres undefined) | 5% (inactive) | 3% (inactive) | 9% (inactive) | 6% (inactive) | 20% (inactive) | 7% (inactive) | 19.1% (inactive) | 46% (inactive)
3 | O=C(O)C1C2c3ccccc3C(c3ccccc32)C1C(=O)O (centres undefined) | -2% (inactive) | -5% (inactive) | -7% (inactive) | -3% (inactive) | -2% (inactive) | -1% (inactive) | 86.6% (active) and -20.4% (inactive) | -1% (inactive)
4 | CC1CN=C(Nc2ccccc2)S1 (centres undefined) | -49% (inactive) | -67% (inactive) | 100% (active) | -80% (inactive) | -40% (inactive) | 100% (active) | 88.8% (active) | -60% (inactive)
5 | C=CO/C(C)=C(\[Se]c1ccccc1)C(C)=O | – | – | 3% (inactive) | – | – | 91% (active) | 85.9% (active) | –
6 | N=C(N)SCc1ccc(Cl)c2ccccc12 (tested in a mixture with another compound) | – | – | 1% (inactive) and -15% (inactive) | – | – | 58% (inactive) and 35% (inactive) | 98.6% (active) and 89.5% (active) | –
7 | CC(Cc1ccccc1)N(C)Cc1ccc(-c2ccccc2)o1 (centres undefined) | – | – | 7% (inactive) | – | – | 75% (active) | 34% (inactive) | –
8 | CNCC(O)c1cn(C)c2ccccc12 (centres undefined) | – | – | 4% (inactive) | – | – | 3% (inactive) | 20.6% (inactive) | –

Reference: PubChem BioAssay (NCI)
